Measured values reported in the supplement of paper PMC10681739.

Key:
RUNX1 [1] = biological target: RUNX1 (UniProt Q01196); assay: RUNX1 binding intensity (PBM fluorescence), RUNX1 alone (arbitrary fluorescence units); higher = stronger binding; settings: RUNX1 concentration 2 nM; ETS1 concentration 0 nM
Description: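 Cooperative gcPBM on 36-bp genomic probes with neighbouring ETS1 and RUNX1 sites. Recombinant human RUNX1 (2 nM) was incubated alone or with ETS1 (25 nM) and detected with anti-RUNX1 antibody plus Alexa488 secondary. Values are medians over 4 replicate spots; the RUNX1+ETS1 data were normalised to the RUNX1-only data. The probes sit in constant array flanks that are not printed.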

ETS1 = biological target: T1, ETS1 (UniProt P14921); assay: ETS1 binding intensity (PBM fluorescence) in presence of RUNX1, normalised to ETS1-only experiment (arbitrary fluorescence units); higher = stronger binding; settings: ETS1 concentration 1 nM; RUNX1 concentration 25 nM
T1 sequence: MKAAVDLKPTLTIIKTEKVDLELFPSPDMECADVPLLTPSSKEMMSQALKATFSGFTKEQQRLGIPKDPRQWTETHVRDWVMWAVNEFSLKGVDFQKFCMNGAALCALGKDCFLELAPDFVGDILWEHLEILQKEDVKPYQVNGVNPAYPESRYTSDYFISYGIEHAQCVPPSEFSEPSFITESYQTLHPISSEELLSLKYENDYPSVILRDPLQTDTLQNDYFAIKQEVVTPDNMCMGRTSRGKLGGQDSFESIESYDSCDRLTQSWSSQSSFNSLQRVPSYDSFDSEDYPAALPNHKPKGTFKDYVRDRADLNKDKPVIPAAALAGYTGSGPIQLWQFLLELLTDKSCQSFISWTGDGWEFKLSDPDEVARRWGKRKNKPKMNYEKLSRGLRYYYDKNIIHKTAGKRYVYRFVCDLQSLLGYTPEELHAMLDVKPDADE

RUNX1 [2] = biological target: RUNX1 (UniProt Q01196); assay: TF binding intensity (PBM fluorescence), negative control probe (arbitrary fluorescence units); higher = stronger binding
Description: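 gcPBM negative-control 36-bp genomic probes lacking TF binding sites. Each was incubated with recombinant human ETS1 or RUNX1 alone and detected by antibody fluorescence. Values are medians over replicate spots (4 spots for the ETS1-RUNX1 arrays, 3 for the ETS1-ETS1 array). The probes sit in constant array flanks that are not printed.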
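Wherever RUNX1 binding intensity (PBM fluorescence), RUNX1 alone is given: Full-length recombinant human RUNX1 bound to double-stranded 36-bp genomic probes on a high-density microarray, scored as Alexa488 fluorescence per spot via anti-RUNX1 antibody, median of four replicate spots.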

Chain of RUNX1 (Q01196 whole entry): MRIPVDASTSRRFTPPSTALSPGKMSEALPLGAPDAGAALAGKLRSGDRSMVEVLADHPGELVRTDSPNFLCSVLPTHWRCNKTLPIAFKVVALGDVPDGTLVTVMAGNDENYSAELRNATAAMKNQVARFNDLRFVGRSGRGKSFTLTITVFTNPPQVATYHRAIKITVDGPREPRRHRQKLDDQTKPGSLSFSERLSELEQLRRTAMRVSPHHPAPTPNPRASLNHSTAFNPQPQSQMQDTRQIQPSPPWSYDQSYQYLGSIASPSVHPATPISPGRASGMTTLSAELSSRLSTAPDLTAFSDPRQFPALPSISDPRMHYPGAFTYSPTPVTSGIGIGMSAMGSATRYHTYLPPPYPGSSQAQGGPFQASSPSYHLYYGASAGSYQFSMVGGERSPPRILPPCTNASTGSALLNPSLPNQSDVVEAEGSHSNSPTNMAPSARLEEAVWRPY

TTTGATTTCCTGTCTCCATGTTGTGGTCAAGATTGC
RUNX1 binding intensity (RUNX1 [1]): 1370
ETS1 binding intensity (ETS1): 2990

GAGTTCTCCGCTTCCTTGCGGCCGGCGGGATTAGCC
RUNX1 binding intensity (RUNX1 [1]): 907

GGGGCAGCTTCCGGCAGGAGAGCCCGCATTCCCGGC
RUNX1 binding intensity (RUNX1 [1]): 1460
ETS1 binding intensity (ETS1): 771

CACGCCTGCGGAAGATGAAAACCACACGTCATGCAG
RUNX1 binding intensity (RUNX1 [1]): 960
ETS1 binding intensity (ETS1): 803

CTCTGGCAGGAAGCTCTGAGGGCTAAACCACAAAAA
RUNX1 binding intensity (RUNX1 [1]): 989

ATGTGTGTGTTTTTCCTTCCGGTTGCTGTGAGGTGA (protein concentration 2 nM)
TF binding intensity (RUNX1 [2]): 919

TCGAACAGAATGGAACGGAACGGAACGGAGCGTAAC (protein concentration 2 nM)
TF binding intensity (RUNX1 [2]): 1650

GACGAGCCCGGTGGCAGGAAGTGACAGTGAGAAACT (protein concentration 2 nM)
TF binding intensity (RUNX1 [2]): 965

TCTTGCCCGGGTCGGAAATGGTGGTCACGAGCGCTT
RUNX1 binding intensity (RUNX1 [1]): 772
ETS1 binding intensity (ETS1): 1600

AGGTTCGTGGCAGGAAAGTTTGTGGCAGCAAAGCCT
RUNX1 binding intensity (RUNX1 [1]): 1190

CCAGAGGGCGGAAGTGGGAGCTGCGACCGCGCTCCC
RUNX1 binding intensity (RUNX1 [1]): 690
ETS1 binding intensity (ETS1): 6280

GTGTTTTGCAGCGAAAGGAAATCTCGCTCTTCGGAA (protein concentration 2 nM)
TF binding intensity (RUNX1 [2]): 882

CAGGCTCGACACGGGCGGAACAAACGGGCTCCACTA (protein concentration 2 nM)
TF binding intensity (RUNX1 [2]): 769

GCCAAGGCCTTCCGCCGAGTTGGTTTTTGGGTTGTT
RUNX1 binding intensity (RUNX1 [1]): 867

GAGTGCCGTTTCCCCCGCTCACCGCGGGCTAGGGAG
RUNX1 binding intensity (RUNX1 [1]): 942

CATAGACCGGATGCCTCGTCAACCACAGAAACCAAT
RUNX1 binding intensity (RUNX1 [1]): 1000

GGGCCTGCGCGCGCACTTCCGCTCTCCCCTCCGGCT (protein concentration 2 nM)
TF binding intensity (RUNX1 [2]): 759

CTGCGAGCTCAGAACGGAAACCACAGCAACTACCGT
RUNX1 binding intensity (RUNX1 [1]): 1070
ETS1 binding intensity (ETS1): 4260

GCAGTCAGCCCTTCCCTTCCTGTCCGTCAACTCCGG (protein concentration 2 nM)
TF binding intensity (RUNX1 [2]): 875

CAACGGCGTAGCCGGAAGTCAGTGGTTTTCGCCCCA
RUNX1 binding intensity (RUNX1 [1]): 721
ETS1 binding intensity (ETS1): 18200

CAGTGACAGGAAGTGGTTCAGCGGTTGTTTAGGGCT
RUNX1 binding intensity (RUNX1 [1]): 892
ETS1 binding intensity (ETS1): 9430

GGGCATGGTGGCTTCCGACCGCGGGGACCCCGAGAG
RUNX1 binding intensity (RUNX1 [1]): 738

CAGACACCAACGCTCGGAAACCGCCAGACACCAAGG
RUNX1 binding intensity (RUNX1 [1]): 1030

CCTGAAGCTCATGCGGAAAACCCACAAAGGGGTGCC
RUNX1 binding intensity (RUNX1 [1]): 932

AGTCGGAAGCCATCTGCCCCAACTTGCGGTCTTCAC
RUNX1 binding intensity (RUNX1 [1]): 1070

TTCATAAAGGAGAGGAAACCTGACCACGACAGAAAG
RUNX1 binding intensity (RUNX1 [1]): 897

ATTTTAGCATTTTCCTGCTCGGAGACCACATGTTTG
RUNX1 binding intensity (RUNX1 [1]): 1170

CACTCCCCGAATCCGGTCTGCGGCGCGCTCGGGGCC
RUNX1 binding intensity (RUNX1 [1]): 774

GCCGCCGTTTCCTGATTGGTTGTGGGTGGCTACCTC
RUNX1 binding intensity (RUNX1 [1]): 834

GCCTCACAAAAGAACAGGATGTTGTTGATTTGTCAC (protein concentration 2 nM)
TF binding intensity (RUNX1 [2]): 828

CAGATCTGAAAGGGAAGTGGTTTCAAGAGGGTTCTT
RUNX1 binding intensity (RUNX1 [1]): 729
ETS1 binding intensity (ETS1): 1130

GGGATCCTTCCGCTCCGGGTTAACCCCGACCGCGCC
RUNX1 binding intensity (RUNX1 [1]): 795

GGTCCCAGGAGAGGGGTTCCGGGGTGAAAGAGTGAG (protein concentration 2 nM)
TF binding intensity (RUNX1 [2]): 1060

GGGCAGGTGCGGATGCCGAGGAGAGTGGTCACCTCG
ETS1 binding intensity (ETS1): 435

GCGCCATTTCCGCTGCGCAAGGCACCACAGGCCCTG
ETS1 binding intensity (ETS1): 943

ATCCCACTATAGGAAGCTTCTCTGTGGTTTTGAGCC
RUNX1 binding intensity (RUNX1 [1]): 1370
ETS1 binding intensity (ETS1): 1640

CACTTGTCCTTCCTGGCCTGCGGCCGCCACCACTTC
ETS1 binding intensity (ETS1): 372

CAGCCAGCCAGGAAGCAGGGGCTGCGGGGCTGACAG
ETS1 binding intensity (ETS1): 524

CTCAGAGCTGCGGAAACTACAACTCCCACAAGGCTG
ETS1 binding intensity (ETS1): 633

ACGCCGCGCATCCGCGCTTTACGGCGGCCGCAAAAT
ETS1 binding intensity (ETS1): 563

TCTTTTTATTTCCTGTGCAGTCTCGCCCACAGCACT
ETS1 binding intensity (ETS1): 1030

CTCTTCTTCAGGGTTTCCTGTGGGTACACTGAGAAC
ETS1 binding intensity (ETS1): 602

AATGTAGGAAATTCCACTGCATAATTTGTGGTAGTG
ETS1 binding intensity (ETS1): 539

CAGCTTCCGGGCTAATTAGCAGTCGCGGTGTGCCGC
ETS1 binding intensity (ETS1): 450

TTTCTTCCTGTTTGCATCACCCCAAACCCACTATCA
ETS1 binding intensity (ETS1): 469

GACCCATTTCCTGGCTCAGGAGCCCACAGCCCTGGG
ETS1 binding intensity (ETS1): 404

GTGTTGGGTGGCTTCCTGCGGCGTTTCCACTCTCGC
ETS1 binding intensity (ETS1): 504

CTGCAGACAGGAGGATGTGGGCTTGCGCGCAAACAG
ETS1 binding intensity (ETS1): 745

GCGGAGTGTTACGTAGGAAGTGGTTGTGACGTCATT
ETS1 binding intensity (ETS1): 1540

GCACCGTGGCACTTCCGCGAGCGCCGCAGGCCCTGC
ETS1 binding intensity (ETS1): 360

AGTTGGTTCCTTCCGGTGGGTTTGTGGGCTTGGGGT
ETS1 binding intensity (ETS1): 2230

AATAAACAGGAAGGTCTCTTGGAGCTGTGGTCTTGG
ETS1 binding intensity (ETS1): 1110

GAGTGGGGGTGGGGAGGAAGCCACAGGGCCGGGCTG
ETS1 binding intensity (ETS1): 771

TGAAGGAGCGGAAGGGTTGCTTGCAGACCGCACGGT
ETS1 binding intensity (ETS1): 1360

CCCCGTTACGCCCATCCGGCTCCCGCATAGGGCGTC
ETS1 binding intensity (ETS1): 402

TTCATCTACTTCCCGCCACACCCACAGAGAAGCCCA
ETS1 binding intensity (ETS1): 377

TGCTCCACTCGGAAGTGGTGCCGCAGCTCTTCGATG
ETS1 binding intensity (ETS1): 800

ATTAAAGACTTCCGTGCAAGACCACAGCTGCCTGAC
ETS1 binding intensity (ETS1): 513

AAAACGCGGAAATACGGTGGCTGCGGCCCGCGGGCA
ETS1 binding intensity (ETS1): 573

CCGGGAGGGACGGAGGATGTGTGGTTCTGTCTCCTT
ETS1 binding intensity (ETS1): 553

AGGCAGGGAAGTGGCGCAGAGGAGACCACAGGACAC
ETS1 binding intensity (ETS1): 803

TGCCTCTTCCTGTGGCTGGGCTGTATCTGACCACAC
ETS1 binding intensity (ETS1): 462

TGTGAGAAGCCGGATCCTGTGGTGACCCAGTGGCCT
ETS1 binding intensity (ETS1): 479

AGGGTTGGGGAGGATGTTGTGGTTATTATTGACATA
RUNX1 binding intensity (RUNX1 [1]): 1570
ETS1 binding intensity (ETS1): 4990

GTGCGGCGGGAAACGCGTTCCCCGGCAACCGCGCCC
ETS1 binding intensity (ETS1): 479

CCTGCCTGAGGCAGGAAGCCGCAGCTGAGGGACGGC
RUNX1 binding intensity (RUNX1 [1]): 761
ETS1 binding intensity (ETS1): 5390

TGGCTTGAGCTCAGGAAGTTGTGGCTGCAGTAAGCT
ETS1 binding intensity (ETS1): 1970

GCTATCGAGCTTCCTGCAGCGGTGGCCACCCGAGCA
ETS1 binding intensity (ETS1): 418

CCGAGCCGGCCTCTTCCGCCGCAAGTCCCTCCCCAA
ETS1 binding intensity (ETS1): 428

ACAGGTTCAGGAAGCGGCCGTGGTTGTTAGTGGTGT
ETS1 binding intensity (ETS1): 639

GACACCTGAGAGGATGTGTGGCTTTGTGCTATGAGA
ETS1 binding intensity (ETS1): 847

TCCTAGCCATTTCCTATCCACCCTGTGGCTAATTTG
ETS1 binding intensity (ETS1): 476

GCGCACGCGCGTTGTTTCCGCGGTAGTCAGGGCAGT
ETS1 binding intensity (ETS1): 364
